Test results: the supplement of paper PMC3334620
In all, about 33,000 sequences were measured (“E-score (-0.5 to 0.5)”: median about -0.053, highest 2% from about 0.37 on). The full list was thinned out, with the highest values kept by preference.

What follows are sequences tested against Hap1 (UniProt P0CE41) (assay: PBM E-score (8-mer binding enrichment) (E-score (-0.5 to 0.5)); higher = stronger / more preferred TF binding). Conditions: protein concentration: 200 nM; construct: GST-DNA-binding domain.
UniProt P0CE41, sequence (P0CE41 whole entry, the tested form may be a part): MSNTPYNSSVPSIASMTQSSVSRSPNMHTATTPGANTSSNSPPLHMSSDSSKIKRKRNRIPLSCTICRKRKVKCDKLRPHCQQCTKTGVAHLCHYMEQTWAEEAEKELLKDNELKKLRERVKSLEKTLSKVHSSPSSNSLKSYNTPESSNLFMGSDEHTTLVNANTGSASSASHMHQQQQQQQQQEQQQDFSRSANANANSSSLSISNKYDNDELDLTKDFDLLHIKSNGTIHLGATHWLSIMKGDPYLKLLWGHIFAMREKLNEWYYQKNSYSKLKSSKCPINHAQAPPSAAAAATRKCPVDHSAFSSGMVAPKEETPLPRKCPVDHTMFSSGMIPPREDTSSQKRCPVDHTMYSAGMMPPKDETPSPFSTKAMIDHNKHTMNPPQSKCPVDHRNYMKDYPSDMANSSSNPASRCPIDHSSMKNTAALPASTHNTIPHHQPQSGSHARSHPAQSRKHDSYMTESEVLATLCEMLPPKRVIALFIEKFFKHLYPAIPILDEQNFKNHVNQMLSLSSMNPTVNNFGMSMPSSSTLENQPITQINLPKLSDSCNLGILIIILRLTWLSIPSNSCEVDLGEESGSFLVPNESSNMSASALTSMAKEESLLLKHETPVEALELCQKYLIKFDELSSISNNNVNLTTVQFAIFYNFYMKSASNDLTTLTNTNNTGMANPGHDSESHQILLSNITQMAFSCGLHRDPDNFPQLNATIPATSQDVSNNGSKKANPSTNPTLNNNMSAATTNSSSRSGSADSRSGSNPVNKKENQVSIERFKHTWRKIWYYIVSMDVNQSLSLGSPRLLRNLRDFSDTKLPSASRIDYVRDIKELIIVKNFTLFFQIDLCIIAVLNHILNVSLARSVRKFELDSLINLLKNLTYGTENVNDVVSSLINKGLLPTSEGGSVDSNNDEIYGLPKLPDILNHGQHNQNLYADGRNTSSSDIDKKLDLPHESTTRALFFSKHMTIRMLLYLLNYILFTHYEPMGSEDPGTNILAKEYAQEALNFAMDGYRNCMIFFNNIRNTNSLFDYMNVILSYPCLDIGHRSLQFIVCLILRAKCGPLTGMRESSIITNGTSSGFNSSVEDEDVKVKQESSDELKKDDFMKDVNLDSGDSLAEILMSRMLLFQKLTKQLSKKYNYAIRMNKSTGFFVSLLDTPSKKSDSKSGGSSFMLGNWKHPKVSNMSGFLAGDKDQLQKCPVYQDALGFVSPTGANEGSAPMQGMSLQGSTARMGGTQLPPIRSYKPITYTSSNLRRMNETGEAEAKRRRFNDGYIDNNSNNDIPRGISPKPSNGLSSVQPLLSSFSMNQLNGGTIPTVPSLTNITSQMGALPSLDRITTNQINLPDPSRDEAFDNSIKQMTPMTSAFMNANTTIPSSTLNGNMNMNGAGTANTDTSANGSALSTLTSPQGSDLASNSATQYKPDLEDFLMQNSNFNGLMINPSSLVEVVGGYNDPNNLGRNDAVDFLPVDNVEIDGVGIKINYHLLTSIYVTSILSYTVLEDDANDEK
Method: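 Universal 'all 10-mer' protein binding microarrays (Agilent AMADID 015681) probed with GST-tagged S. cerevisiae TFs (full-length or DBD) made by in vitro transcription/translation (PURExpress), about 100-200 nM. Bound TF was detected with fluorescent anti-GST. Each ungapped 8-mer (which stands for itself and its reverse complement) is scored by the PBM enrichment score (E-score), a modified Wilcoxon-Mann-Whitney statistic from -0.5 to +0.5, computed with the Universal PBM Analysis Suite. Scale: above 0.35 generally sequence-specific binding.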

| Sequence | PBM E-score |
| --- | --- |
| CTCACCTA | -0.159 |
| CGGGTTTC | 0.331 |
| CTCCGGAA | 0.422 |
| AAGGCAAA | -0.28 |
| CATCCGAG | 0.265 |
| CTTCCGGC | 0.275 |
| TGCGGAAA | 0.213 |
| ATTCGGAC | 0.382 |
| GGATCGAA | 0.168 |
| TCGGCCGA | 0.48 |
| TAGATAGA | -0.111 |
| AAAGTCCT | 0.157 |
| AAGTGGCG | -0.0765 |
| ACCCGAAA | 0.31 |
| TCCGCCCA | 0.209 |
| ACTTATCG | 0.415 |
| CGTGTACC | 0.11 |
| GCGATACC | 0.192 |
| CACCGAAA | 0.261 |
| CAGCCGGC | 0.331 |
| CGCGGCCG | 0.27 |
| CTATCCGA | 0.113 |

| Sequence | PBM E-score |
| --- | --- |
| ATCCGACA | 0.305 |
| ACCCCCAG | -0.25 |
| ACCCGGTG | 0.249 |
| GATCTGCC | 0.03 |
| GGAATTAC | 0.375 |
| AAACGCCG | 0.402 |
| CCGGGGAA | 0.372 |
| CAGACCAG | 0.0149 |
| AATCCGCG | 0.244 |
| GAATGCAC | -0.00315 |
| ACCCGGGG | 0.306 |
| ACACCGGA | 0.395 |
| CGCCGACA | 0.215 |
| AGCCGAAC | 0.227 |
| AAACCCCA | -0.134 |
| CTCGCAAC | -0.237 |
| GATCCGCC | 0.29 |
| AGACGCGG | 0.0872 |
| AAACGCCA | 0.0524 |
| ATTCCGAG | 0.397 |
| AAACTCCG | 0.456 |
| CACCATCG | -0.192 |

| Sequence | PBM E-score |
| --- | --- |
| TCCGAAAA | 0.393 |
| AAATGCTC | 0.0505 |
| CGTCCGAG | 0.401 |
| AGGGGCGG | 0.235 |
| GTTGGTTA | -0.0552 |
| ACAAGGGC | -0.112 |
| CGGATTTC | 0.426 |
| AGACTAAG | -0.103 |
| ATAGCCGA | 0.372 |
| TCGACCCA | -0.221 |
| ACCGATAA | 0.443 |
| CTTTCGAC | -0.0279 |
| AGAGCTGC | -0.128 |
| ATCAACAT | -0.109 |
| AAATCCGC | 0.387 |
| AGGCATTA | -0.08 |
| CGGAGCTC | 0.313 |
| ACACCTGA | -0.135 |
| GACGCACC | -0.118 |
| GATGAGGC | -0.0801 |
| CGGCGGAG | 0.387 |
| ATATTTCC | 0.427 |

| Sequence | PBM E-score |
| --- | --- |
| TCCGAGGA | 0.384 |
| GAAGCATC | -0.0716 |
| CGTGCACC | -0.0161 |
| AGCGTAGA | -0.0389 |
| GGCCGTTA | 0.333 |
| CCCGAGCG | 0.354 |
| AGCGATAC | 0.065 |
| GCGGTGTA | -0.063 |
| CCCCGGGC | 0.36 |
| AGAACTCG | 0.0147 |
| CGATATCA | 0.234 |
| AGCCGGTA | 0.414 |
| ACCCAGTA | -0.253 |
| ACTCATCG | -0.0326 |
| CAGGTTTA | -0.0176 |
| ATAGGGAG | -0.147 |
| AAGTTATT | 0.0401 |
| AGCCCTTA | -0.128 |
| AATTGTGG | -0.245 |
| ATCGGGCC | 0.324 |
